The full list was thinned out, with hits kept by preference.
HT1080NT lethal – kills 2HG-producing HT-1080-NT fibrosarcoma cells; AID 686970; HT-1080-NT fibrosarcoma viability, CellTiter-Glo ATP luminescence, 48 h; Potency, µM (doses to about 46.1 µM), without a hit: top-dose activity, negative = less viability, actives largely listed as cytotoxic; 360,000 tested, 1.6% active;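 further: NT is the 2HG producing partner of a matched IDH1 knockdown line; potency means the concentration at half of the fitted maximal effect; 0% = DMSO-treated cells and -100% = media-only wells without cells; nearly all actives have a fitted effect of over 55% in size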
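Toxicity toward the 2HG-producing NT line was scored as %Activity, normalised to DMSO and no-cell wells, from CellTiter-Glo luminescence after 48 hours' treatment.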
HT1080 IDH1KD tx – HT-1080 IDH1 knockdown cell toxicity (counter line). Potency, µM (highest dose often 46.1 µM), inactives show at the highest dose activity, negative = toxicity, hits mostly cytotoxic. HT-1080 IDH1 knockdown viability, ATP luminescence, 48 h. 360,000 tested, 2% active;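 further: potency means the concentration at half of the fitted maximal effect; 0% = DMSO wells and -100% = cell-free medium wells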
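Viability of IDH1-knockdown HT-1080 fibrosarcoma cells was assessed by CellTiter-Glo after 48 h at 37 °C with titrated compound; concentration-effect curves were classified by fit quality and response size.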
ALOX12 inh – ALOX12 (human) lipoxygenase inhibition | P18054 | purified 12hLO, xylenol orange hydroperoxide absorbance | Potency, µM (doses to about 108 µM), inactives show at the top dose activity change, negative = inhibition, hits mostly inhibitors | 580,000 tested, 1.1% active; further: potency means the concentration at half of the fitted maximal effect
Target sequence (P18054 whole entry, looked up): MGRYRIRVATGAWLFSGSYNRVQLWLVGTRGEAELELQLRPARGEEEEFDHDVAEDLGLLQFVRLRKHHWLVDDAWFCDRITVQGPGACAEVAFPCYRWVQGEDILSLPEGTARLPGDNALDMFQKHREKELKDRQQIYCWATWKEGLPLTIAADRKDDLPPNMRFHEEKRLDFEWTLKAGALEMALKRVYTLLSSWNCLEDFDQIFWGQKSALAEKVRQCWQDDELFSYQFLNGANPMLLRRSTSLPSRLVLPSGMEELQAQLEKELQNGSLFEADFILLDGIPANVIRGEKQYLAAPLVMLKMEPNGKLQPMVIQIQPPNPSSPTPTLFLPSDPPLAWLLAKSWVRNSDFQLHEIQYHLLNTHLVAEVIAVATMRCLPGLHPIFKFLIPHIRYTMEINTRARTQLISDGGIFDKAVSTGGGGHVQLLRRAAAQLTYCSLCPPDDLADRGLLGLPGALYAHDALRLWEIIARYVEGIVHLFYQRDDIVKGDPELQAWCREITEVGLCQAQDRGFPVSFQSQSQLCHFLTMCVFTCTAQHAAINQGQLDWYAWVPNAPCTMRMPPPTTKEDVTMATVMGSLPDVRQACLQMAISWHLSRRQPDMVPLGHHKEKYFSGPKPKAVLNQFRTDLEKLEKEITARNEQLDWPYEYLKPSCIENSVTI
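Hydroperoxide product was detected by ferrous iron/xylenol orange as the 573 to 405 nm absorbance ratio. Arachidonic acid at 40 uM (final) was turned over for 30 min at room temperature by 150 nM human 12hLO, pH 7.0 Hepes buffer, after 15 min compound preincubation.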
IL1B secr inh – inflammasome signaling inhibition, IL-1 beta readout. activity change, % at 57.5 µM. THP-1 LPS/ATP IL-1B secretion, AlphaLISA, 16 h; hits give low values. 360,000 tested, 4.7% active; in the data active means activity change below about -50%; inconclusive means mostly about -30% to -49%
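THP-1 cells pretreated 1 hr with compounds (up to 57.5 uM final), then stimulated with LPS (250 ng/mL final) plus ATP (1.25 mM final); secreted IL-1B measured by AlphaLISA after 16 hr, decreased signal indicating inhibition.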
DT40 TDP1 CPT – growth inhibition of DT40 Tdp1-/-;hTDP1 cells with camptothecin (screen for TDP1 inhibitors); AID 686979; 420,000 tested, 12% active; chicken DT40 Tdp1-/-;hTDP1 cells + 20 nM CPT, ATP luminescence, 48 h; Potency, µM (top dose mostly 46.2 µM), inactives show at the highest dose activity change, negative = growth inhibition, most hits filed as inhibitors; further: potency means the concentration at half of the fitted maximal effect; nearly all actives have a fitted effect of over 55% in size
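Cell growth measured by CellTiter-Glo luminescence after a minimum 48 h, 37 C compound exposure with 20 nM CPT in Tdp1-knockout DT40 cells stably expressing hTDP1, seeded 400/well; qHTS titration format.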
TDP1 cell noCPT – qHTS for Inhibitors of human tyrosyl-DNA phosphodiesterase 1 (TDP1): qHTS in cells in absence of CPT. 420,000 tested, 15% active. DT40 Tdp1-/- hTDP1 cells, no CPT, ATP luminescence, 48 h. Potency, µM (top dose mostly 46.2 µM), inactives show at the highest dose activity change, negative = growth inhibition, hits mostly inhibitors; further: potency means the concentration at half of the fitted maximal effect; nearly all actives have a fitted effect of over 55% in size
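Luminescent ATP content (CellTiter-Glo) served as the growth readout. Knockout chicken DT40 cells expressing human TDP1 were exposed to compounds without camptothecin for a minimum 48 hr at 37 °C.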
* marks the source's active call; other numbers are inactive results; i = inactive; ? = inconclusive; . = not tested or not shown; ! = repeats disagree; [ ] = another dose, or the depositor's remark. Unless noted, the call rests on the fitted dose curve; in most records, active means well fitted curve in the direction sought with a large enough effect; inconclusive means small, poorly fitted or top-dose-only effect, or another doubt; inactive means no such curve, though single readings can be large; an effect the other way counts as inactive or inconclusive. Unless noted, on the % scale 0 is the no-effect control and ±100 the full control effect.

SMILES | HT1080NT lethal | HT1080 IDH1KD tx | ALOX12 inh | IL1B secr inh | DT40 TDP1 CPT | TDP1 cell noCPT
COc1ccc(C)cc1-n1[nH]nnc1=S | 7% | 11% | ? | 5 | -2% | 8%
Cc1ccccc1/C=C1\Sc2ccc(C(=O)N3CCN(c4ccccn4)CC3)cc2N(C)C1=O | 0% | -15% | . | -22 | -1% | 1%
Cc1ccc(N2C(=O)CS(=O)(=O)C23C(=O)N(Cc2cccc(F)c2)c2ccccc23)cc1Cl (stereo unspecified) | . | . | -19% | . | 23µM* | 23µM*
O=C(NCCN1CCOCC1)c1ccc2c(c1)N(Cc1c(F)cccc1Cl)C(=O)c1ccccc1S2 | -18% | -2% | -17% | 0 | ? | ?
CCn1c(SCC(=O)Nc2ccc(C)cc2)nc(O)cc1=O | -2% | -3% | -13% | 8 | 4% | 0%
CC(=O)Nc1nc2cc3c(cc2s1)OCCO3 | 2% | -2% | 46% | ? | ? | 23µM*
O=C(c1ccc2ccccc2c1)C1CCCN(C(=O)c2cccnc2)C1 (stereo unspecified) | -8% | -23% | 3% | i | 16µM* | 15µM*
O=C(NC1CCCCC1)c1cccc2ncccc12 | . | . | -1% | . | . | .
Cc1cc(C(=O)N/N=C/c2ccc3c(c2)OCO3)c(C)n1-c1ccc(F)cc1 | -6% | -22% | 1% | -9 | ? | 13µM*
CCOc1cc(C2C(C#N)=C(N)Oc3cc(N)ccc32)ccc1O (stereo unspecified) | 17% | -2% | 0% | -15 | ? | ?
CCCNC(=O)/C(=C/c1cn(S(=O)(=O)N(C)C)c2ccccc12)NC(=O)c1ccccc1OC | . | . | -26% | . | . | .
COc1ccc(/C(N)=N/OC(=O)CSc2ccccc2)cc1 | 17% | 0% | -7% | -60* | -3% | -15%
Cc1cccnc1NCc1ccc(O)c2ncccc12 | ? | ? | ? | 100 | 4.6µM* | 5.8µM*
CN(C)CCNC(=O)/C(=C/c1ccc(-c2cccc([N+](=O)[O-])c2)o1)NC(=O)c1ccccc1 | ? | ? | -6% | ? | ? | ?
COc1cccc(-c2cc(C3CCN(S(=O)(=O)c4ccc(C(C)=O)cc4)CC3)[nH]n2)c1 | . | . | 25% | . | . | .
Cc1sc2ncn(CC(=O)N3CCN(c4ccc(F)cc4)CC3)c(=O)c2c1S(=O)(=O)N1CCOCC1 | 15% | -17% | 15% | -12 | -10% | ?
S=c1[nH]nc(C2CCCCC2)n1/N=C/c1ccccc1 | 8% | 16% | 0% | 10 | -7% | 3%
COc1ccc(OC)c(NC(=O)c2ccc3c(c2)N(C)C2CCCCN2C3=O)c1 (stereo unspecified) | . | . | 6% | . | . | .
Cc1ccc(C)c(NC(=O)C2CCN(c3ncnc4c3nc3n4CCCCC3)CC2)c1 | . | . | -23% | . | -11% | 2%
CCN(CC)C(=O)C1CCCN(C(=O)c2cc(COc3ccc4ncccc4c3)on2)C1 (stereo unspecified) | -3% | -20% | -2% | -7 | 16µM* | 5.8µM*
C[C@H]1CN([C@@H](C)CO)C(=O)CCCn2nncc2CO[C@@H]1CN(C)Cc1ccccc1C(F)(F)F | -5% | 0% | ? | -11 | 18µM* | -21%
CCOc1ccc2[nH]c3ncccc3c(=O)c2c1 | -16% | -13% | -7% | -60* | 4% | ?
O=C(NC1CCCCCCC1)c1ccc(Br)o1 | 2% | -2% | ? | -15 | -13% | 4.6µM*
CCCN(CC(=O)Nc1ccccc1OC)C(=O)Cc1ccc2c(c1)CCC2 | -4% | 0% | . | 1 | 18µM* | ?
CC(C)(C)c1ccc(C(=O)Nc2ccc(Oc3ccc(Cl)cc3Cl)cc2)cc1 | . | . | -22% | . | . | .
SMILES | HT1080NT lethal | HT1080 IDH1KD tx | ALOX12 inh | IL1B secr inh | DT40 TDP1 CPT | TDP1 cell noCPT
Cc1ccc(C(=O)CC2(O)C(=O)N(CCc3ccccc3)c3ccc(Br)cc32)o1 (stereo unspecified) | -13% | -18% | ? | -19 | ? | 16µM*
COc1ccc(-c2noc(CCC(=O)N(C)c3cccc(C)c3)n2)cc1 | -10% | -9% | 121% | -18 | ? | ?
O=C(O)c1cccc(C(=O)N2C[C@@H]3C[C@H](C2)c2ccc(NC(=O)c4cccs4)c(=O)n2C3)c1 | . | . | -5% | . | . | .
Nc1c(Br)cc(Br)c2c1-c1ccc([N+](=O)[O-])cc1C2 | 2% | -26% | ? | 2 | -22% | -5%
Nc1ccc(Sc2ccc([N+](=O)[O-])cc2)cc1 | -5% | 0% | ? | -70* | ? | ?
CCN1C(=O)/C(=C\C=C2/C=CC=CN2CC)SC1=S | -19% | -18% | ? | ? | ? | 29µM*
COC(CNC(=O)c1cc(-c2ccccc2)nc2ccccc12)OC | . | . | -22% | . | . | .
O=C(Nc1nc(-c2ccc(F)cc2)cs1)C1CCCO1 (stereo unspecified) | -2% | 5% | -19% | -56* | ? | ?
O=C(CN1C2=NCCN2c2ccccc21)c1ccc(Br)s1 | -2% | 2% | 2% | -18 | 18µM* | ?
COc1ccc([N+](=O)[O-])cc1NC(c1nnc(-c2ccccc2)o1)c1ccccc1F (stereo unspecified) | . | . | -16% | . | 15% | 10%
N#C/C(=C\c1cccnc1)C(=O)Nc1cccc2ccccc12 | ? | 21µM* | ? | ? | ? | ?
COc1ccc(OC)c(Nc2c3c(nc4ccccc24)CCC3)c1 | 0.65µM* | 0.58µM* | 0% | -75* | 0.73µM* | 0.58µM*
Cc1cccc(NC(=O)c2cc(S(=O)(=O)N3CCc4ccccc43)cn2C)c1 | -3% | -1% | 13% | 23 | -8% | 8%
CCc1ccccc1CN1CCCC2(Cc3ccccc3CNC2=O)C1 (stereo unspecified) | . | . | 4%[6.33 µM] | . | . | .
CCc1ccc(N=C2NC(=O)/C(=C/c3ccc(OCC(=O)O)c(OC)c3)S2)cc1 | 3% | 11% | ? | 10 | -6% | -8%
COC(=O)c1ccc(C2Nc3cccc4cccc(c34)N2)cc1 | -5% | -25% | ? | 6 | 8.2µM* | 9.2µM*
O=C(N[C@H]1CCN2C(=O)c3cc(-c4cccs4)ccc3NC(=O)[C@H]12)c1cnccn1 | . | . | 1%[176 µM] | . | . | .
O=C(Nc1ccc(Cl)c(Cl)c1)Nc1ccc(N2CCCC2)c(S(=O)(=O)Nc2ccccc2Cl)c1 | ? | 13µM* | -6% | -52* | 3.3µM* | 4.1µM*

Assay outcomes from PubChem BioAssay.
